The values that follow come from PubChem BioAssay (NCATS).

A short description of test [1]: qHTS for Inhibitors of Plasmodium falciparum (DD2) proliferation (AID 504314).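 For activity, negative = inhibition: parasite DNA measured by SYBR Green fluorescence after red cell lysis; plate controls were DMSO vehicle for no effect and artemisinin wells for full effect.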 Note: potency is the fitted concentration of half-maximal effect. In a few lines:
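Erythrocytes infected with P. falciparum (0.3% parasitemia, 2.5% hematocrit final) were incubated with compounds for 72 h at 37C, 5% CO2. Parasite DNA was detected by SYBR Green I fluorescence after saponin/Triton lysis, normalized to artemisinin (0.29 uM) and DMSO controls.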
Background: qHTS replaces the single test concentration by a dilution series.

Test [2] can be described thus: qHTS for Inhibitors of Plasmodium falciparum (GB4) proliferation (AID 504315). Note: nearly all actives have a fitted effect of over 50% in size. Note: potency is the fitted concentration of half-maximal effect. Summed up:
(§1)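 Erythrocytes infected with P. falciparum line (0.3% parasitemia, 2.5% hematocrit final) incubated with compounds 72 h at 37 °C, 5% CO2; SYBR Green lysis buffer added, fluorescence read next day. Normalized to 0.29 uM artemisinin and DMSO.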

Test [3] is described as follows: qHTS for Inhibitors of Plasmodium falciparum (7G8) proliferation (AID 504316). Note: nearly all actives have a fitted effect of over 65% in size. Note: potency is the fitted concentration of half-maximal effect. Summed up:
as §1

The nature of test [4]: qHTS for Inhibitors of Plasmodium falciparum (HB3) proliferation (AID 504318). Note: nearly all actives have a fitted effect of over 60% in size. Note: potency is the fitted concentration of half-maximal effect. Summed up:
as §1

Test [5] is described as follows: qHTS for Inhibitors of Plasmodium falciparum (CP250) proliferation (AID 504320).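 Note: plate controls were DMSO vehicle for no effect and 0.29 µM artemisinin control for full effect.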 In a few lines:
as §1

For test [6], the target named is Glucocorticoid receptor (Homo sapiens) (UniProt P04150). The test can be described thus: GR-GFP Redistribution (AID 450;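 active = compounds whose dose series gives a full or clear partial fitted curve of increased nuclear translocation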; note: potency is the fitted concentration of half-maximal effect). The settings on record: U2OS GR-GFP nuclear translocation, laser cytometry, 2 h.
Test [7] shares this target. Kind of test: GR-EFC Redistribution (AID 451; calls by dose curve; note: potency is the fitted concentration of half-maximal effect). The settings on record: CHO-K1 GR-EFC translocation, beta-gal luminescence, 2 h. Summed up: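 CHO-K1 cells expressing nuclear EA and GR-ED fragments of b-gal; compounds titrated up to 46 uM final, 2 h at 37 C. GR nuclear translocation read as complemented b-gal luminescence after 1 h RT detection.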
In test [8] the target is DNA dC->dU-editing enzyme APOBEC-3G (Homo sapiens) (UniProt Q9HC16). The test can be described thus: qHTS for inhibitors of Vif-A3G interactions: Validation (AID 588379). Note: 0% is about no effect. In a few lines: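 HeLa cells stably expressing Vif and A3G-eYFP, 700 cells/well, incubated overnight at 37 deg C, then exposed to compound overnight at 37 deg C. Inhibition of Vif-mediated degradation read as increased yellow fluorescence (Ex 488/Em 500-530) by laser-scanning cytometry.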

In test [9] the target is Mitogen-activated protein kinase 10 (Mus musculus) (UniProt Q61831). The test can be described thus: JNK3 AlphaScreen Assay (AID 530; active = well fitted curve in either direction with a large enough effect, not every such curve was filed as active;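 note: kinase came from lysate of stimulated human HepG2 cells; signal reports phosphorylation of biotinylated GST-cJun 1-79 at Ser73 with 10 µM ATP; series mostly up to about 57 µM; % is set by controls: 0 for no effect and ±100 for the full control effect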). Summed up: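 qHTS format: compounds tested as titrations against IL-1beta/TNF-alpha-activated HepG2 lysate JNK3 with biotin-GST-cJun substrate and 10 uM ATP at room temperature. Loss of anti-phospho-cJun AlphaScreen signal indicates inhibition.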

A number with no mark means an inactive call. Inconclusive results are not listed. Calls of active or inactive are those of the source. Unless noted, calls come from the whole dose curve; as a rule, active = well fitted curve in the direction sought with a large enough effect; inconclusive = small, poorly fitted or top-dose-only effect, or another doubt; inactive = no such curve, though single readings can be large; an effect the other way counts as inactive or inconclusive.

Chain of Glucocorticoid receptor (Homo sapiens) (P04150 whole entry, looked up, the tested form may be a part): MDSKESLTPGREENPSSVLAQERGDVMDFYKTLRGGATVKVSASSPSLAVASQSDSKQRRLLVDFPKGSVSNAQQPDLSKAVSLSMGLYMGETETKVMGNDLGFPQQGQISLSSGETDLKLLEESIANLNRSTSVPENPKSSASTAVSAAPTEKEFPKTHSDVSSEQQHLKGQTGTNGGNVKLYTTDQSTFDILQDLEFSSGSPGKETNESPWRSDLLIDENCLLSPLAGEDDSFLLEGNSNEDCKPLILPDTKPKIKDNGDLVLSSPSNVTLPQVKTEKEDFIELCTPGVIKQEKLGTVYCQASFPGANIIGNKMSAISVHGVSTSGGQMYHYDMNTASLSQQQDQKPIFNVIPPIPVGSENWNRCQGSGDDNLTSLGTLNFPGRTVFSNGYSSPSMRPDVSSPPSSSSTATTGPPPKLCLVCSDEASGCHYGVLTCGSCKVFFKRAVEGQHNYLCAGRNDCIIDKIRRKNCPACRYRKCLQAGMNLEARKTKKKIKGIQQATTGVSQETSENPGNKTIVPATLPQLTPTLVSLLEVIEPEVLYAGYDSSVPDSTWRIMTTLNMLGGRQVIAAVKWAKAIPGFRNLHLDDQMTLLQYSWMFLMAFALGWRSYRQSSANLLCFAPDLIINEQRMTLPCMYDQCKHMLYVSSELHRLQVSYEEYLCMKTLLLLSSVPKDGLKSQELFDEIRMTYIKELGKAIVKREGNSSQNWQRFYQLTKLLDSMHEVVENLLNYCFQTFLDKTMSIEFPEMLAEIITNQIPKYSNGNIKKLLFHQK
Chain of DNA dC->dU-editing enzyme APOBEC-3G (Homo sapiens) (Q9HC16 whole entry, looked up): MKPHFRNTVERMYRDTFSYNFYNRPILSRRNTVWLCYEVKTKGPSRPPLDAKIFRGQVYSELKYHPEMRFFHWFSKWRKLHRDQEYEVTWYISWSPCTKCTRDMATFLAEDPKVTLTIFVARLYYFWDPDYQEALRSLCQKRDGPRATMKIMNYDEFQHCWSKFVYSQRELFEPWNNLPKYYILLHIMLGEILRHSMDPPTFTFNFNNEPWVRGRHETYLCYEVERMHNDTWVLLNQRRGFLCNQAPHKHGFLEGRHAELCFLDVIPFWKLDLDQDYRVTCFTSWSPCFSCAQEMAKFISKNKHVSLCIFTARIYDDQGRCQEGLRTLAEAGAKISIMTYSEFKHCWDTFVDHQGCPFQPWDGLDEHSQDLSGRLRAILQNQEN

Take `COC(=O)NC(c1ccc2c(c1)OCO2)C(C(=O)OC)C(=O)OC` (configuration not stated): the Potency entry in test [1], in [2], in [3], in test [4] and in [5] was “inactive” in each case.

Turning to `C=CCC12OC3(OC)CC1[C@H](C)[C@@H](c1ccccc1)C2[C@@]3(C)O` (some centres not stated), the Potency result in test [1], in [2], in [3], in test [4] and in test [5] was “inactive” in each case.

Take `c1cc2c3c(c1)c1c(n3CCNC2)CCCC1`: the Potency in [6] and in [7] was over 46 µM each time. The Potency result in [8] is “inactive”.

As for `COC(=O)CC1c2ccccc2C=C(C2CC2)N1C(=O)OC` (configuration not stated), the Potency result in test [1], in [2], in [3], in test [4] and in test [5] was “inactive” in each case.

For `OC[C@H]1O[C@H](c2ccccc2)C=C[C@H]1OCc1cccc(Br)c1`, the Potency result in test [1], in [2], in test [3] and in test [4] was “inactive” throughout.

For the compound `CC(C)(C)c1nc(-c2ccccc2)oc1Nc1ccc2ccccc2c1`, the Potency in [1] is 1.69 µM (active); in test [2], 1.9 µM (active); in test [3] it was 1.51 µM (active); in test [4], 2.94 µM (active).

As to `COC(=O)N[C@@H](C=Cc1ccco1)[C@]1(C(=O)OC)CCCC1=O`, the Potency entry in test [1], in [2], in test [3], in [4] and in [5] was “inactive” in each case.

In the case of `CC(=O)OC[C@H]1O[C@H](C#Cc2ccc(F)cc2F)C=C[C@H]1OC(C)=O`, the Potency entry in [1], in test [2], in test [3] and in test [4] was “inactive” in each case.

As to `CC[C@H](C)[C@@H](NC(=O)O[C@H]1C(=O)c2ccc(OC)cc2O[C@@H]1c1ccc2c(c1)OCO2)C(=O)OC`, the Potency result in test [1], in test [2], in test [3], in [4] and in test [5] was “inactive” in each case.

As for `COC(=O)[C@@]1(C=C2c3ccc(OC)cc3[C@@H](OC)[C@@H]2C)[C@@H]2C=CC[C@@H]21`, the Potency result in test [1], in test [2], in test [3], in test [4] and in test [5] was “inactive” throughout.

Take `C[C@@H]1C(c2ccccc2)CC(=O)C(=O)C[C@@H]1C(=O)N1CCCC1` (some centres not stated): the Potency result in test [1], in test [2], in test [3], in test [4] and in [5] was “inactive” each time.

On to `O=C1[C@@H]2[C@H]3[C@H](O)[C@H](O)CC(=NOC[C@@H](O)COCc4ccco4)[C@@H]3CC[C@H]2C(=O)N1C[C@@H]1CCCO1`, for which the Potency entry in test [1], in test [2], in [3], in test [4] and in test [5] was “inactive” throughout.

`O=C(Oc1ccccc1)[C@H]1O[C@H]1c1ccccc1`: the Potency entry in test [1], in [2], in test [3], in test [4] and in test [5] was “inactive” each time.

Take `COC(=O)[C@H]1[C@@H](c2cccc(C(F)(F)F)c2)NC(=O)N(Cc2ccccc2)[C@@H]1C`: the Potency result in [1], in [2], in [3], in [4] and in test [5] was “inactive” each time.

Turning to `C=CCN1C(=O)CC[C@@]23C1=NC(C(=O)OC)=C(C(=O)OC)[C@@H]2N(C)c1ccccc13`, the Potency result in test [1], in test [2], in test [3], in [4] and in test [5] was “inactive” throughout.

Regarding `CC=COC(=O)N[C@@H](c1ccccc1)[C@]1(C(C)=O)CCCC1=O`, the Potency result in test [1], in [2], in [3], in test [4] and in test [5] was “inactive” throughout.

With `COC(=O)[C@@]1(C=C2c3ccc(F)cc3[C@@H](OC)[C@@H]2C)[C@@H]2OCCC[C@@H]21`, the Potency entry in test [1], in [2], in [3] and in test [4] was “inactive” in each case.

As to `COCCN1C(=O)C2=C(C1=O)C1N(C)c3ccccc3[C@@]13C[C@@H](CO)N(C(=O)CCC(=O)OC)C3=N2` (some centres not stated), the Potency result in [1], in test [2], in [3], in [4] and in test [5] was “inactive” in each case.

`CCO[C@@H]1C[C@@]1(C=C[C@@H](C)[C@H](OC)c1ccccc1Br)C(=O)OC`: the Potency entry in test [1], in test [2], in [3], in test [4] and in [5] was “inactive” each time.

In the case of `Cc1noc(C)c1S(=O)(=O)N1CCc2nc(-c3ccccc3)c3c(c2C1)CO[C@@H](C)C3`, in test [1], the activity, negative = inhibition is 2% [at 1.12 µM]. For the same compound, the Potency result in test [2], in [3], in test [4] and in test [5] was “inactive” throughout.

As for `COCCN1C(=O)NC(c2cccc(F)c2)C(C(C)=O)=C1C` (configuration not stated), the Potency entry in test [1], in test [2], in [3], in test [4] and in [5] was “inactive” each time.

Take `COC(=O)CCCC1=CC2=CC(=O)C(C)(OC(=O)c3cccs3)C(=O)C2=CN1CCN1CCOCC1` (configuration not stated): the Potency result in test [1], in [2], in test [3], in test [4] and in test [5] was “inactive” each time.

Regarding `CCCCCCCc1cc2ccccc2c2c(C(C)=O)c(-c3ccccc3)c(C(=O)OC)n12`, the Potency result in test [1], in test [2], in test [3] and in test [4] was “inactive” in each case.

As to `COc1ccc2cccc(N3CCN(CCNC(=O)c4ccc(F)cc4)CC3)c2c1`, the Potency in [6] and in [7] was over 46 µM in each case. Further, the Potency entry in [9] and in [8] was “inactive” in each case.

Take `O=S(=O)(CCc1ccccc1)c1ccccc1`: the Potency entry in [1], in test [2], in test [3], in test [4] and in [5] was “inactive” throughout.

`O=C1[C@H]2[C@@H]3[C@@H](O)[C@H](O)CC(=NOCc4ccccc4)[C@@H]3CC[C@H]2C(=O)N1C1CCCCC1`: the Potency result in test [1], in test [2], in test [3], in test [4] and in test [5] was “inactive” each time.
